DT40 TDP1 no CPT = qHTS for Inhibitors of human tyrosyl-DNA phosphodiesterase 1 (TDP1): qHTS in cells in absence of CPT | DT40 Tdp1-/- hTDP1 cells, no CPT, ATP luminescence, 48 h | 420,000 compounds, 15% hits | AID 686978, 2013 | Potency, µM (doses to about 46.2 µM), hits mostly inhibitors; note: nearly all actives have a fitted effect of over 55% in size
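Readout: luminescence from CellTiter-Glo after 30 min in the dark at RT. Cells: DT40 Tdp1-/- with stable hTDP1, 400/well. Exposure: compounds alone, ≥48 hr, 37 °C.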
miR-21 reporter = qHTS Assay for Modulators of miRNAs and/orActivators of miR-21; HeLa miR-21 FLuc reporter, luciferase, 48 h; Potency, µM (titrated, usually from 38.3 µM), actives largely listed as activators; 340,000 tested, under 10 active; AID 2288, 2010;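 note: miR-21 action dims this reporter so a rising signal means less miR-21 action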
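Compounds were titrated across several concentrations (up to approximately 40 uM) and incubated 48 hours with HeLa miR-21-FLuc reporter cells (miR-21 target sequence downstream of FLuc, endogenous miR-21). Readout was firefly luciferase luminescence after lytic detection reagent.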
TDP1 cell CPT = qHTS for Inhibitors of human tyrosyl-DNA phosphodiesterase 1 (TDP1): qHTS in cells in presence of CPT. chicken DT40 Tdp1-/-;hTDP1 cells + 20 nM CPT, ATP luminescence, 48 h. Potency, µM (titrated, usually from 46.2 µM), most hits filed as inhibitors. 420,000 compounds, 12% hits. AID 686979, 2013; note: nearly all actives have a fitted effect of over 55% in size
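Chicken DT40 Tdp1-/- cells complemented with human TDP1, 400 cells/well, exposed to compounds plus 20 nM camptothecin for at least 48 h at 37 C; viability read as ATP content by CellTiter-Glo luminescence.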
uPA surface inh = qHTS for Inhibitors of Cell Surface uPA Generation. cell surface uPA generation assay, qHTS. Potency, µM (highest dose often 38.3 µM), hits mostly inhibitors. 330,000 compounds, 0.31% hits. AID 540303, 2011; active = well fitted inhibition curve with a large enough effect; inconclusive = small, poorly fitted or top-dose-only effect; inactive = no such curve, though single readings can be large or run the other way; tested in mouse RAW 264.7 cells; note: nearly all actives have a fitted effect of over 55% in size
TDP1 inh = qHTS Assay for Inhibitors of Tyrosyl-DNA Phosphodiesterase (TDP1); Tyrosyl-DNA phosphodiesterase 1 (Homo sapiens), Q9NUW8; recombinant TDP1, AlphaScreen DNA substrate cleavage; Potency, µM (highest dose often 130 µM), actives largely listed as inhibitors; 350,000 compounds, 0.28% hits; AID 485290, 2010; note: nearly all actives have a fitted effect of over 40% in size
Target sequence (Q9NUW8 whole entry, looked up): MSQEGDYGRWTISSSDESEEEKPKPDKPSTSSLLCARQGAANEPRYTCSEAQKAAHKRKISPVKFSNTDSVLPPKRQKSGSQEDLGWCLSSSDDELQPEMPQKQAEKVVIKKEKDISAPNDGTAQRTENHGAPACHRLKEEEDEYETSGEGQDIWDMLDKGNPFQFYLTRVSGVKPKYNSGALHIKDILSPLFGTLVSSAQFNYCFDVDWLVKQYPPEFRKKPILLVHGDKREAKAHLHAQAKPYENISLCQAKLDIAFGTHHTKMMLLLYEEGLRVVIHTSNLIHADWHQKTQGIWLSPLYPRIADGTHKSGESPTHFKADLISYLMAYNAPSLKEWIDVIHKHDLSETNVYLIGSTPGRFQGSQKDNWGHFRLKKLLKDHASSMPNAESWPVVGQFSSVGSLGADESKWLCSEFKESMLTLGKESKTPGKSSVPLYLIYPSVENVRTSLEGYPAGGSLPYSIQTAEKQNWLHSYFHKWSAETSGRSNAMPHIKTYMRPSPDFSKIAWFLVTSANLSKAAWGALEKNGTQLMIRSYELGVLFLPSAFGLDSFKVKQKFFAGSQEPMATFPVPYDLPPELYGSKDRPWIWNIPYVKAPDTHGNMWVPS
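AlphaScreen read-out: signal falls as enzyme removes the 3' tyrosine-FITC from a 5'-biotinylated DNA oligo (15 nM, 5 min, RT). Enzyme was E. coli-made recombinant Tdp1 at 1 nM, exposed to compound for 15 min beforehand; beads 10 ug/ml, 10 min.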
Hits are given with their value; 0 = inactive; ? = inconclusive; - = not tested or not shown; [ ] = remark or other dose. Sampled rows, rich in hits. Any-hit rate of the full collection: about 16%. Unless noted, calls come from the whole dose curve; as a rule, active = well fitted curve in the direction sought with a large enough effect; inconclusive = small, poorly fitted or top-dose-only effect, or another doubt; inactive = no such curve, though single readings can be large; an effect the other way counts as inactive or inconclusive.

SMILES | DT40 TDP1 no CPT | miR-21 reporter | TDP1 cell CPT | uPA surface inh | TDP1 inh
COc1ccccc1NC(=O)N(Cc1ccco1)C1CCN(C(C)=O)CC1 | ? | 0 | 0 | - | 0
CCOC(=O)c1ccc(N=C(CC)c2c(O)n(C)c(=O)n(C)c2=O)cc1 | 18µM | 0 | ? | 0 | 0
Cc1nc2ncnn2c(C)c1CCC(=O)N1CCC2(CC1)OCCO2 | 0 | 0 | 0 | - | 0
CCC(=Nc1ccc2c(c1)CCC2)c1c(O)n(-c2ccc(OC)cc2)c(=O)[nH]c1=O | 15µM | 0 | 21µM | 0 | -
COCCOC(=O)c1c(N)n(Cc2ccc(OC)cc2)c2nc3ccccc3nc12 | 20.6µM | 0 | ? | 0 | 0
COC(=O)C1=C(c2ccccc2)C[C@@H]2CC[C@H]1N2C(=O)N1CCC(C)CC1 | 14.6µM | - | ? | 0 | -
C[C@]12N[C@H](Cc3ccccc31)c1ccccc12 | ? | - | ? | 0 | 0
ClC1=C(Cl)C2(Cl)C3C(Cl)C=CC3C1(Cl)C2(Cl)Cl (stereo unspecified) | ? | - | ? | 0 | 0
COc1ccc(C(=O)Cn2c(NCCO)nc3ccccc32)cc1 | ? | 0 | 16µM | 0 | 0
O=C(O)CNCP(=O)(O)O | 0 | - | 0 | - | 0
S=c1[nH]nc(-c2ccn[nH]2)n1-c1ccccc1Cl | 0 | 0 | 0 | 0 | -
CC(C)CCn1c(=O)c(C(=O)NCc2ccco2)c(O)c2ccccc21 | 9.2µM | 0 | ? | 0 | -
Cc1ccc(C)c(N2CCN(C(=O)c3cccn4c(=O)c5ccccc5nc34)CC2)c1 | ? | 0 | ? | - | 0
C[C@H]1CNC(=O)c2c(C(=O)Nc3ccc(CNC(=O)OC(C)(C)C)cc3)ncn21 | 9.2µM | - | 15µM | - | -
CNC(=O)Oc1ccc(N(C)C)cc1C(C)C | 0 | 0 | 0 | 0 | 0
O=C1CCC2(O)C3Cc4ccc(O)c5c4C2(CCN3Cc2ccoc2)C1O5 (stereo unspecified) | 0 | - | 0 | - | -
CN1CCN(c2ccc(/C=C3\C(=O)NC(=S)N(c4cccc(Br)c4)C3=O)o2)CC1 | 16.4µM | 0 | 16.4µM | 0 | 0
COC(=O)C1=C(c2cccc(OC)c2OC)C[C@@H]2CC[C@H]1N2C(=O)N1CCC(C)CC1 | 13µM | - | ? | 0 | -
COc1ccc(N2C(=O)NC(=O)C(CCc3ccncc3)(CCc3ccncc3)C2=O)cc1 | 0 | 0 | 0 | 0 | 0
O=C1C(Br)C2CCC1C2C(=O)O (stereo unspecified) | 0 | - | 0 | - | -
Cc1ccccc1-n1c(O)c(/C=N/NC(=O)c2ccccc2O)c(=O)[nH]c1=S | ? | 0 | ? | 0 | -
CC(=Nc1ccc2c(c1)CCC2)c1c(O)n(C)c(=O)n(C)c1=O | 0 | 0 | 0 | 0 | 0
CN1CC[C@@]2(c3cccc(O)c3)Cc3nc4ccccc4cc3C[C@H]2C1 | ? | - | 26.6µM | - | 0
O=P(NC(c1ccccc1)c1ccccc1)(Oc1ccccc1)Oc1ccccc1 | ? | 0 | ? | 0 | 0
COc1ccc(-c2nc3ccccc3o2)cc1NC(=O)Cc1ccc(Cl)cc1 | 0 | 0 | 0 | - | -
SMILES | DT40 TDP1 no CPT | miR-21 reporter | TDP1 cell CPT | uPA surface inh | TDP1 inh
O=P(c1ccccc1)(c1ccccc1)N(c1ccccc1)c1ccccc1 | 4.61µM | 0 | 2.91µM | 0 | 0
COc1cc2c(cc1OC)C(c1c(O)n(CCc3ccccc3)c(=S)[nH]c1=O)NCC2 (stereo unspecified) | 0 | 0 | 0 | 0 | 0
CC(C)[C@H](N)C(=O)OCCOCn1cnc2c(=O)[nH]c(N)nc21 | 2.91µM | - | 1.84µM | 0 | 0
Cc1ccc(/C=C2\C(=O)NC(=S)N(c3cccc(F)c3)C2=O)o1 | ? | 0 | 18.4µM | 0 | 0
O=C(Oc1c(Br)cc(Br)c2cccnc12)N1CCCCC1 | ? | 0 | 23µM | 0 | 0
COC(=O)c1cc2ccsc2n1CC(=O)Nc1cc(Cl)ccc1OC | 13µM | 0 | 7.3µM | ? | 0
O=C(Nc1ccccc1)c1ccccc1I | - | - | - | - | 0

High-throughput results from PubChem BioAssay.
